Measured values published in PubChem BioAssay AID1159580 (chemical genetic matrix, 2015).
Values joined by “and” are separate entries in the source; they are usually repeats but may differ in a detail not shown here. Equal entries are not always repeated. In all, about 5,500 compounds went through this assay and about 2,000 (36%) were called active. Another 18% or so got no clear call; they are omitted. Cut-off read from the data, not from the text of the source: active = normalized growth mostly below about 0.91 (no sharp cut-off); inconclusive = no clear call, values can overlap the other calls; inactive = mostly above about 0.92. This is one part of the list.

Assay: chemical genetic growth profiling, strain panel (AID 1159580);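 note: tested at 20 µM; growth read once vehicle control cultures reached saturation at 30 °C; 1 = growth at the plate median or of vehicle wells; lower values mean less growth of the strain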
Conditions: growth OD

Measured: normalized growth

COc1ccc2c(=O)c(OC)c(-c3ccccc3)oc2c1
active: S. cerevisiae deletion strains, locus YBR021W, strain FUR4, stronger effect = lower value 0.758 | S. cerevisiae deletion strains, locus YDL035C, strain GPR1, stronger effect = lower value 0.83 | S. cerevisiae deletion strains, locus YDL074C, strain BRE1, stronger effect = lower value 0.713 | S. cerevisiae deletion strains, locus YDL101C, strain DUN1, stronger effect = lower value 0.855 | S. cerevisiae deletion strains, locus YDL192W, strain arf1, stronger effect = lower value 0.829 | S. cerevisiae deletion strains, locus YDR101C, strain arx1, stronger effect = lower value 0.855 | S. cerevisiae deletion strains, locus YDR162C, strain NBP2, stronger effect = lower value 0.68 | S. cerevisiae deletion strains, locus YDR318W, strain mcm21, stronger effect = lower value 0.863 | S. cerevisiae deletion strains, locus YDR502C, strain sam2, stronger effect = lower value 0.836 | S. cerevisiae deletion strains, locus YEL061C, strain CIN8, stronger effect = lower value 0.891 | S. cerevisiae deletion strains, locus YER155C, strain BEM2, stronger effect = lower value 0.893 | S. cerevisiae deletion strains, locus YER167W, strain BCK2, stronger effect = lower value 0.858 | S. cerevisiae deletion strains, locus YGL086W, strain mad1, stronger effect = lower value 0.867 | S. cerevisiae deletion strains, locus YGL248W, strain PDE1, stronger effect = lower value 0.831 | S. cerevisiae deletion strains, locus YGR078C, strain PAC10, stronger effect = lower value 0.743 | S. cerevisiae deletion strains, locus YGR135W, strain pre9, stronger effect = lower value 0.754 | S. cerevisiae deletion strains, locus YGR229C, strain SMI1, stronger effect = lower value 0.477 | S. cerevisiae deletion strains, locus YGR252W, strain gcn5, stronger effect = lower value 0.582 | S. cerevisiae deletion strains, locus YHR129C, strain ARP1, stronger effect = lower value 0.858 | S. cerevisiae deletion strains, locus YHR200W, strain rpn10, stronger effect = lower value 0.892 | S. cerevisiae deletion strains, locus YIL066C, strain RNR3, stronger effect = lower value 0.771 | S. cerevisiae deletion strains, locus YJL187C, strain SWE1 (second series), stronger effect = lower value 0.859 | S. cerevisiae deletion strains, locus YJR043C, strain POL32, stronger effect = lower value 0.797 | S. cerevisiae deletion strains, locus YKR001C, strain vps1, stronger effect = lower value 0.848 | S. cerevisiae deletion strains, locus YLR058C, strain SHM2, stronger effect = lower value 0.888 | S. cerevisiae deletion strains, locus YLR268W, strain sec22, stronger effect = lower value 0.866 | S. cerevisiae deletion strains, locus YLR330W, strain CHS5, stronger effect = lower value 0.752 | S. cerevisiae deletion strains, locus YLR342W, strain FKS1 (second series), stronger effect = lower value 0.723 | S. cerevisiae deletion strains, locus YLR371W, strain rom2, stronger effect = lower value 0.794 | S. cerevisiae deletion strains, locus YLR418C, strain cdc73, stronger effect = lower value 0.532 | S. cerevisiae deletion strains, locus YML032C, strain rad52, stronger effect = lower value 0.723 | S. cerevisiae deletion strains, locus YMR078C, strain ctf18, stronger effect = lower value 0.893 | S. cerevisiae deletion strains, locus YMR223W, strain ubp8, stronger effect = lower value 0.845 | S. cerevisiae deletion strains, locus YMR263W, strain SAP30, stronger effect = lower value 0.845 | S. cerevisiae deletion strains, locus YNL067W, strain RPL9B, stronger effect = lower value 0.856 | S. cerevisiae deletion strains, locus YNL233W, strain BNI4, stronger effect = lower value 0.717 | S. cerevisiae deletion strains, locus YNL298W, strain CLA4, stronger effect = lower value 0.894 | S. cerevisiae deletion strains, locus YNL307C, strain MCK1, stronger effect = lower value 0.676 | S. cerevisiae deletion strains, locus YNR052C, strain pop2, stronger effect = lower value 0.882 | S. cerevisiae deletion strains, locus YOL006C, strain TOP1, stronger effect = lower value 0.396 | S. cerevisiae deletion strains, locus YOL147C, strain pex11, stronger effect = lower value 0.904 | S. cerevisiae deletion strains, locus YOR069W, strain VPS5, stronger effect = lower value 0.909 | S. cerevisiae deletion strains, locus YOR144C, strain elg1, stronger effect = lower value 0.924 | S. cerevisiae deletion strains, locus YOR184W, strain ser1, stronger effect = lower value 0.622 | S. cerevisiae deletion strains, locus YPL055C, strain LGE1, stronger effect = lower value 0.752 | S. cerevisiae deletion strains, locus YPR163C, strain tif3, stronger effect = lower value 0.853 | S. cerevisiae deletion strains, locus YPR167C, strain met16, stronger effect = lower value 0.901 | S. cerevisiae deletion strains, strain wtn01, stronger effect = lower value 0.887 | S. cerevisiae strains, strain wild type, stronger effect = lower value 0.884
0.646 (active) and 0.936 (inactive): S. cerevisiae deletion strains, locus YHR030C, strain SLT2, stronger effect = lower value
0.454 (active) and 0.941 (inactive): S. cerevisiae deletion strains, locus YJL095W, strain BCK1, stronger effect = lower value
inactive: S. cerevisiae deletion strains, locus YBR229C, strain ROT2, stronger effect = lower value 0.966 | S. cerevisiae deletion strains, locus YCL029C, strain bik1, stronger effect = lower value 0.945 | S. cerevisiae deletion strains, locus YDL185W, strain tfp1, stronger effect = lower value 0.951 | S. cerevisiae deletion strains, locus YDR388W, stronger effect = lower value 0.929 | S. cerevisiae deletion strains, locus YER110C, stronger effect = lower value 0.932 | S. cerevisiae deletion strains, locus YGL078C, strain dbp3, stronger effect = lower value 0.939 | S. cerevisiae deletion strains, locus YHR079C, strain IRE1 (second series), stronger effect = lower value 0.943 | S. cerevisiae deletion strains, locus YHR079C, strain IRE1, stronger effect = lower value 0.925 | S. cerevisiae deletion strains, locus YHR094C, strain hxt1, stronger effect = lower value 0.977 | S. cerevisiae deletion strains, locus YIL073C, strain SPO22, stronger effect = lower value 0.862 | S. cerevisiae deletion strains, locus YIL125W, strain kgd1, stronger effect = lower value 0.975 | S. cerevisiae deletion strains, locus YIR030C, strain dcg1, stronger effect = lower value 0.928 | S. cerevisiae deletion strains, locus YJL134W, strain LCB3, stronger effect = lower value 0.951 | S. cerevisiae deletion strains, locus YJL168C, strain set2, stronger effect = lower value 0.97 | S. cerevisiae deletion strains, locus YJR066W, strain TOR1, stronger effect = lower value 0.867 | S. cerevisiae deletion strains, locus YJR075W, strain HOC1, stronger effect = lower value 0.89 | S. cerevisiae deletion strains, locus YKL009W, strain mrt4, stronger effect = lower value 0.901 | S. cerevisiae deletion strains, locus YKL068W, stronger effect = lower value 0.975 | S. cerevisiae deletion strains, locus YKL085W, strain MDH1 (second series), stronger effect = lower value 0.974 | S. cerevisiae deletion strains, locus YKL085W, strain MDH1, stronger effect = lower value 0.974 | S. cerevisiae deletion strains, locus YKL190W, strain CNB1, stronger effect = lower value 0.923 | S. cerevisiae deletion strains, locus YLR039C, strain RIC1, stronger effect = lower value 0.906 | S. cerevisiae deletion strains, locus YLR102C, strain apc9, stronger effect = lower value 0.95 | S. cerevisiae deletion strains, locus YLR113W, strain HOG1, stronger effect = lower value 0.931 | S. cerevisiae deletion strains, locus YLR262C, strain YPT6, stronger effect = lower value 0.901 | S. cerevisiae deletion strains, locus YML016C, strain PPZ1, stronger effect = lower value 0.947 | S. cerevisiae deletion strains, locus YML124C, strain tub3, stronger effect = lower value 0.941 | S. cerevisiae deletion strains, locus YMR307W, strain GAS1, stronger effect = lower value 0.658 | S. cerevisiae deletion strains, locus YNL183C, strain NPR1, stronger effect = lower value 0.916 | S. cerevisiae deletion strains, locus YNL250W, strain rad50, stronger effect = lower value 0.969 | S. cerevisiae deletion strains, locus YNL271C, strain bni1, stronger effect = lower value 0.921 | S. cerevisiae deletion strains, locus YNL322C, strain KRE1, stronger effect = lower value 0.95 | S. cerevisiae deletion strains, locus YOL012C, strain htz1 0.856 | S. cerevisiae deletion strains, locus YOR061W, strain CKA2, stronger effect = lower value 0.942 | S. cerevisiae deletion strains, locus YOR136W, strain idh2, stronger effect = lower value 0.95 | S. cerevisiae deletion strains, locus YOR231W, strain MKK1, stronger effect = lower value 0.921 | S. cerevisiae deletion strains, locus YOR316C, strain cot1, stronger effect = lower value 0.953 | S. cerevisiae deletion strains, locus YPL256C, strain CLN2, stronger effect = lower value 0.932 | S. cerevisiae deletion strains, locus YPR119W, strain clb2, stronger effect = lower value 0.936 | S. cerevisiae deletion strains, locus YPR141C, strain kar3, stronger effect = lower value 0.978
